Laboratory results published in PubChem BioAssay (NCI).
This is part of a sample that, as a whole, favours compounds with a hit. Of some 83,000 tested, about 20% had one in any assay.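 Single-dose data. Exposure time 48 hours. Values below 10 considered active.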 Calls of active or inactive are those of the source.

test system: M14 melanoma; test: NCI-60 one-dose screen, 48 h (100 = growth as untreated, 0 = no growth, -100 = all killed); details: 10 µM unless noted
Description: Growth inhibition of the M14 human tumor cell line is measured as a screen for anti-cancer activity. Cells are grown in 96 well plates and exposed to the test compound for 48 hours. Compounds are tested at a single concentration, which is 10^-5 M for most compounds. The reported endpoint is percent growth (GI% or GIPRCNT), where numbers from 0 - 100% represent growth inhibition, and numbers from -100% - 0 represent cell death. For example, a value of 40 represents 60% growth inhibition. A value of 0 means no net growth occurred over the course of the experiment. A value of -40 indicates 40% of cells at the beginning of the experiment died by the end of the experiment. A value of -100 means all cells are dead at the end of the experiment.
NCI-60 Human Tumor Cell Lines Screen was performed using the standard one-dose NCI protocol, which is described in more detail at https://dtp.cancer.gov/discovery_development/nci-60/default.htm.
Compounds with GIPRCNT values below 10 were considered active. Activity score was based on GIPRCNT using the following formula: […]
Score is 0 for GIPRCNT values of 100 or above, 50 for GIPRCNT values of 0, and 100 for GIPRCNT values of -100.

SMILES | growth
O=C1CCCC2=C1C(c1c[nH]c3ccc(Br)cc13)Cc1cc(Br)ccc1N2 (stereo not given) | 13.1% (inactive)
Cc1cc(C)cc(C(=O)Nc2cccc(C#Cc3cccc4[nH]nc(N)c34)c2)c1 | 43.5% (inactive)
Nc1nc(-c2cccc([N+](=O)[O-])c2)c(N=Nc2ccc(Br)cc2)s1 | -75.4% (active)
CCN(CC)CCn1c2ccc(O)cc2c2sc3cc(OC)ccc3c(=O)c21 | 0.234% (active)
Nc1nc(Nc2ccccc2SSc2ccccc2Nc2nc(N)nc(-c3cccc(Br)c3)n2)nc(-c2cccc(Br)c2)n1 | 90.4% (inactive)
CN1c2ccccc2Sc2cc(C=C(C#N)C#N)ccc21 | 96% (inactive)
CCO/C=N/C1=C(C#N)C(c2ccc(F)cc2)c2sc3c(C)cccc3c2O1 (stereo not given) | 3.68% (active)
Cc1ccc(N2C(=O)/C(=C/C=C/c3ccco3)SC2=S)cc1 | 103% (inactive)
COc1ccccc1-n1cc(C#N)c(N)c1C(=O)c1ccc(Br)cc1 | 42.3% (inactive)
CCO/C=N/C1=C(C#N)C(c2ccc(F)cc2)c2sc3c(CC)cccc3c2O1 (stereo not given) | 8.85% (active)
Cc1cc(C)c2sc(=O)n(Cc3nnc(SCCC(=O)O)o3)c2n1 | 104% (inactive)
COc1cc2nc(Cl)nc(Nc3cccc(C4=Nc5c(N)nc(N)nc5NC(c5ccc(Br)cc5)C4)c3)c2cc1OC (stereo not given) | 84.1% (inactive)
Cc1c(F)cc(C(N)=O)cc1NCC(=O)Nc1ccc([N+](=O)[O-])cc1 | 99.1% (inactive)
O=C(NNc1nc2cc(F)ccc2n2cccc12)c1ccncn1 | 1.55% (active)
COc1cccc(N2CCN(c3ncnc4c3[nH]c3ccc(F)cc34)C[C@H]2C)c1 | 41.7% (inactive)
Cc1cc(S(=O)(=O)N(C)C)cc(NCC(=O)NC(=O)NCC(C)C)c1C | 100% (inactive)
Cc1cccc2c3c(sc12)C(c1ccc(F)cc1)C(C#N)=C(/N=C/c1ccc(Cl)cc1)O3 (stereo not given) | -3.44% (active)
O=C(CN1CCN(c2cc(=O)n(-c3ccccc3)c3ccccc23)CC1)Nc1ccc(F)cc1 | 75.7% (inactive)
CNCc1cccc2c1OCCCCCCC(C)(O)CC(C)(C)S(=O)(=O)c1ccc(cc1)-c1cnc(N)c(n1)C(=O)N2 (stereo not given) | -88.9% (active)
NC(N)=Nc1ccc(Oc2cccc(Nc3ccc(Cl)c(C(F)(F)F)c3)c2)cn1 | -62.4% (active)

SMILES | growth
CN1CCN(c2nc(-c3csc(-c4ccccc4)n3)cc3ccccc23)CC1 | -70.8% (active)
C=C(C=O)[C@@H]1CC[C@]2(CO)CC[C@]3(C)[C@H](CC[C@@H]4[C@@]5(C)CCCNC(C)(C)[C@@H]5CC[C@]43C)[C@@H]12 | 61.3% (inactive)
CS(=O)(=O)c1ccc(-n2cc(/C=N/O)c(-c3ccccc3)n2)cc1 | 98.1% (inactive)
NC(N)=Nc1ccc(Oc2cccc(Nc3cccc(C(F)(F)F)c3)c2)cn1 | 5.01% (active)
CCOC(=O)c1c(N)c(C#N)cn1-c1cc(OC)c(OC)c(OC)c1 | 109% (inactive)
CC1(COc2ccc3ncc(C#Cc4cncc(C(=O)Nc5cccc(C(F)(F)F)c5)c4)n3n2)COC1 | 78% (inactive)
CC1(C)CC[C@]2(C(=O)N3CCOCC3)CC[C@]3(C)C(=CC[C@@H]4[C@@]5(C)C/C(=C/c6ccco6)C(=O)C(C)(C)[C@@H]5CC[C@]43C)[C@@H]2C1 | 101% (inactive)
CCNC(=O)N1CCc2cc(OC)c(OCCc3ccc(OC)cc3)cc2C1c1ccc(Cl)cc1C (stereo not given) | 17.5% (inactive)
COc1ccc2[nH]cc(/C=N/Nc3nc4ccccc4s3)c2c1 | 52% (inactive)
CC(=O)N(C)C1CCc2c(sc(NC(=O)c3ccc(C(C)(C)C)cc3)c2C(N)=O)C1 (stereo not given) | 75.5% (inactive)
O=C(Nc1ccc(N=Cc2c(O)[nH]c3ccccc23)cc1)Nc1nccs1 | 18.5% (inactive)
O=C(Nc1ccc2c(ccn2Cc2ccccn2)c1)c1ccnnc1 | 99.7% (inactive)
Clc1nc2ccccc2nc1-c1nnc(C2CCCCC2)o1 | 94.3% (inactive)
CC1=N[C@@H]2CN(C(=O)OC(C)(C)C)C[C@@H]2n2c1cc1ccccc1c2=O | 97.7% (inactive)
COc1ccc(-n2c(SCc3nnc(NC(=O)c4ccc(Br)cc4)s3)nc3cc(OC)c(OC)cc3c2=O)cc1 | 92.5% (inactive)
Cc1ccc(S(=O)(=O)N(CC[C@@H]2C[C@H]2c2cc3ccccc3o2)S(=O)(=O)c2ccc(C)cc2)cc1 | 99% (inactive)
N/C(=N\C(N)=N\c1nc2ccccc2s1)c1ccncc1Cl | 32.4% (inactive)
CC(C)(C)c1ccc(CC(=O)Nc2sc3c(c2C(N)=O)CCC(=O)C3)cc1 | 7.16% (active)
Cc1cc(C)c(N2C(=O)CC(Nc3ccc(Cl)cc3Cl)C2=O)c(C)c1 (stereo not given) | 103% (inactive)
C#CCOC(=O)[C@@H]1CCCN1CC#C | 98.4% (inactive)
